# Assay outcomes from PubChem.
# Shown are actives, neighbours in structure and some others; about 3.6% of the full set was active somewhere.
# Mtb FBA inh: inhibits M. tuberculosis FBA enzyme; P9WQA3; purified M. tuberculosis FBA, fluorescence read-out; inhibition, % at 1 µM; 360,000 tested, 2.3% active; in the data active = inhibition above about 27%
# Target sequence (P9WQA3 whole entry, looked up): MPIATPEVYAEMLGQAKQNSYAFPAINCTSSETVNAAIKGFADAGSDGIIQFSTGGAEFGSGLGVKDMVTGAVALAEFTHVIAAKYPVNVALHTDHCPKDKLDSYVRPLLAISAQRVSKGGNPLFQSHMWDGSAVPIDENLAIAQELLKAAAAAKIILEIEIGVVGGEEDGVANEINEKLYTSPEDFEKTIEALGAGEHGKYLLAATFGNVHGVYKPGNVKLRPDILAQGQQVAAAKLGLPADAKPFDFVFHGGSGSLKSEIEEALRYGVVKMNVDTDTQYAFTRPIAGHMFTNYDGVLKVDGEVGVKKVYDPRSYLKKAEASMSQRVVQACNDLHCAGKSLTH
# Mtb hypoxia rep: reduces hypoxia-regulated biosensor signal in M. tuberculosis; M. tuberculosis hypoxia-regulated fluorescent reporter, fluorescence; AID 1159583; fluorescence inhibition, % (test concentration not listed); 300,000 tested, 0.1% active; in the data active = fluorescence inhibition mostly above about 23%, no sharp cut-off; inactive = mostly below about 17%
# Mtb bLac sens: beta-lactam sensitization of Mtb H37Rv | M. tuberculosis H37Rv growth with meropenem, percent inhibition | inhibition, % at 25 µM | 330,000 tested, 0.27% active | AID 434955;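 note: growth measured after seven days incubation then overnight dye step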
# GDH-TPI counter-1: inhibits GDH-TPI coupling enzymes, artifact for Mtb FBA screen; GDH-TPI coupled enzyme counterscreen, NADH absorbance; inhibition, % at 4.8 µM; 360,000 tested, 1.2% active; AID 588335; in the data active = inhibition above about 30%
# DUSP3 inh: DUSP3 (human) phosphatase inhibition; P51452; 290,000 tested, 0.52% active; AID 1654; recombinant VHR phosphatase, pNPP absorbance; inhibition, % at 13.3 µM; in the data active = inhibition above about 50%
# Target sequence (P51452 whole entry, looked up): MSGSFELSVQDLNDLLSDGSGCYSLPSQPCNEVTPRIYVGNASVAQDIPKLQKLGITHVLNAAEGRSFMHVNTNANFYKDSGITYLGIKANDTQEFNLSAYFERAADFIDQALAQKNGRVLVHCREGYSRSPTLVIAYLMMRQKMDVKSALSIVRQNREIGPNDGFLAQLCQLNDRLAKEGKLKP
# Mtb FBA confirm: confirmation of M. tuberculosis fructose-bisphosphate aldolase inhibitors. shares compounds with Mtb FBA inh. AID 651616. purified M. tuberculosis FBA, fluorescence read-out. inhibition, % at 1 µM. 5,600 tested, 78% active; in the data active = inhibition above about 27%
# GDH-TPI counter-2: counter-screen for M. tuberculosis FBA inhibitors: GDH-TPI coupled enzyme inhibition. 5,600 tested, 81% active. inhibition, % at 1 µM. shares compounds with Mtb FBA inh. GDH-TPI coupled enzyme counterscreen, fluorescence. AID 652141; in the data active = inhibition above about 10%
# GDH-TPI DR: inhibits GDH-TPI coupling enzymes in dose response. shares compounds with Mtb FBA inh. 170 tested, 79% active. IC50, µM. GDH-TPI coupled enzyme assay, fluorescence, artifact counterscreen
# Numbers stand for hits; n = inactive; u = inconclusive; x = no result given; + = active, no number; ! = not confirmed by another sample. Unless noted, the rule behind the calls is not given here.
SMILES,Mtb FBA inh,Mtb hypoxia rep,Mtb bLac sens,GDH-TPI counter-1,DUSP3 inh,Mtb FBA confirm,GDH-TPI counter-2,others
O=C(O)c1ccc2c(=O)n3c(nc2c1)/C(=C/c1ccc(C(F)(F)F)cc1)CC3,28,n,n,n,n,46,34,
COc1ccc(C=NNC(=O)c2ccco2)cc1Cn1nc(C)cc1C,x,n,x,x,x,x,x,
COc1ccc(C=Cc2nc(-c3ccccc3O)n(-c3ccccc3)n2)cc1,x,n,x,x,x,x,x,
COc1cc(C=NNc2nc(C)cc(=O)[nH]2)ccc1OC(=O)c1cccnc1,x,n,x,x,x,x,x,
O=C1c2nc3cc(-c4ccco4)[nH]n3c(=O)c2CN1Cc1ccccc1,97,n,n,n,n,104,67,
OCC[C@H]1C[C@@H](O)[C@H](O)[C@]2(CCCc3ccccc3O2)O1,n,x,n,n,x,x,x,
COc1ccc(-c2cnc3c(c2)CCC3(C#N)C#N)cc1,58,n,n,n,n,50,33,
c1coc(-c2ccnc3nc(-n4cccc4)nn23)c1,n,n,n,n,n,x,x,
COc1c(Cl)cccc1-c1cn2ccccc2n1,68.1,n,n,n,n,n,n,
O=C(N/N=C/c1cccc(C(F)(F)F)c1)c1cc2c(s1)-c1ccccc1CC2,n,x,n,n,n,x,x,
O=C(COc1ccccc1[N+](=O)[O-])NN=Cc1cccc(OC(=O)c2ccc3c(c2)OCO3)c1,x,n,x,x,x,x,x,
C1=C[C@@H]2CCN(Cc3ccccc3)Cc3cccc(c32)C1,28.1,x,n,n,x,+,+,
CC1C(=O)OC2CC34C5CC(C(C)(C)C)C36C(OC(=O)C6O)OC4(C(=O)O5)[C@]21O (stereo not given in full),x,n,x,x,x,x,x,
CCn1c(=O)c(-c2ccccc2)c(O)c2ccccc21,n,n,n,n,n,x,x,
O=C1C=C(c2cccc(Br)c2)CC(c2ccc3c(c2)OCO3)C1 (stereo not given),x,n,x,x,x,x,x,
CN(C)/C=C/C(=O)/C=C/c1ccc(Cl)cc1Cl,n,n,n,n,n,x,x,
O=C(O)CCNc1ccc(NCCC(=O)O)c2c1C(=O)c1ccccc1C2=O,90.1,x,n,n,n,n,n,
N#Cc1c(-c2cccs2)cc(-c2cccnc2)nc1N,88,n,n,n,n,102,81,
CCCCn1nc2cc(C(=O)NCc3ccco3)ccc2c1OCC,27,n,n,n,n,n,n,
CCOC(=O)C1CCN(C(=O)Cn2cnc3sc(C)c(S(=O)(=O)N4CCCCC4)c3c2=O)CC1,n,n,n,n,n,x,x,
CN(C)CCN(Cc1cc2cc3c(cc2[nH]c1=O)OCO3)C(=S)NCC1CCCO1 (stereo not given),50,n,n,n,n,n,n,
O=c1c(-c2ccccc2)c(O)c2ccccc2n1-c1ccccc1,32,n,n,n,n,87,73,
CCC(C)Sc1cccc(-c2nc3ccccn3c2NCc2ccccc2)c1 (stereo not given),32,n,n,n,x,113,91,
CCOc1ccccc1Oc1c(C)oc2cc(OC(=O)c3ccco3)ccc2c1=O,n,n,n,n,n,x,x,
O=C(CSc1nc2nc(-c3cccs3)cc(C(F)(F)F)c2c(=O)[nH]1)Nc1ccc(F)c(F)c1,n,n,n,n,n,x,x,
SMILES,Mtb FBA inh,Mtb hypoxia rep,Mtb bLac sens,GDH-TPI counter-1,DUSP3 inh,Mtb FBA confirm,GDH-TPI counter-2,others
CCCCOCCCNC(=O)NC(C(=O)OC)C(C)C (stereo not given),x,n,x,x,x,x,x,
CCCN(CC(=O)Nc1ccccc1C)C(=O)c1ccc(-c2ccc(C(C)=O)cc2)o1,73,n,n,31,x,n,n,
CCCCn1c(-c2cccc(Br)c2)nc2cc3[nH]c(=O)c(C(C)C)nc3cc21,34,n,n,n,n,n,n,
O=C(CSc1nc2ccccc2c(=O)[nH]1)Nc1ccccc1N1CCOCC1,33,n,n,n,n,97,77,
COc1ccc2c(COC(=O)CCS(=O)(=O)c3ccc(C)cc3)cc(=O)oc2c1,107,n,n,n,x,30,26,
Cc1cc2cc(CCNC(=O)c3ccc(S(=O)(=O)N4CCCC4)cc3)c(=O)[nH]c2cc1C,n,n,n,n,n,x,x,
COc1ccc(Cc2c(-c3ccc(OC)c(OC)c3)nc3ccc(C)cn23)c(C)c1,30.8,x,x,x,x,53.6,43.0,
CC(C)(C)OC(=O)CC1CC=CCC(CC(=O)NC(CO)Cc2ccccc2)C(=O)N2CCCC2COC1=O (stereo not given),x,n,x,x,x,x,x,
Oc1ccc(C=NNc2cc(N3CCCC3)nc(N3CCCC3)n2)cc1,x,n,x,x,x,x,x,
CC(=NNC(=O)c1cnccn1)c1ccncc1,x,n,x,x,x,x,x,
Oc1ccc(C2CNCCc3c2cc(O)c(O)c3Cl)cc1 (stereo not given),40!,n,n,n,x,n,n,
CC(C)(C)C(=O)ON=C(N)c1ccc(Oc2cc(Cl)cc(Cl)c2)c([N+](=O)[O-])c1,x,n,x,x,x,x,x,
Cc1cc(N2CCN(C)CC2)nc2ccc(NC(=O)CCC(=O)NCCC(C)C)cc12,33,n,n,n,n,n,n,
CNc1cncc(-c2cc(OC)ccc2OC)n1,n,x,x,n,x,x,x,
CN1OC[C@@H]2C(=O)N3CCc4c([nH]c5ccccc45)[C@@H]3C[C@@H]21,37.7,x,x,n,x,+,191.6,
COc1ccc(-c2oc3ncnc(N)c3c2-c2ccccc2)cc1,27,n,n,n,n,n,n,
Fc1cccc2sc(Nc3nnc(-c4ccccc4)o3)nc12,64,n,u,45,n,+,+,
COC(=O)Cc1c(C)c2ccc(OCC(=O)N3CCC(C)CC3)c(C)c2oc1=O,84.3,n,n,n,n,54.3,50.5,
CC(=O)Nc1cccc(C(C)=NNC(=O)c2ccc(Cl)cc2Cl)c1,x,n,x,x,x,x,x,
O=C(CNc1ccc(Br)cc1)c1ccccc1,n,n,n,n,n,x,x,
O=C(N/N=C/c1c(O)n(CCc2ccc(F)cc2)c(=O)[nH]c1=O)c1ccncc1,n,x,n,n,n,x,x,
COc1cccc(CN2CC(C(=O)N3CCCCCCC3)CCC2=O)c1 (stereo not given),n,n,n,n,n,x,x,
CCOC(=O)C1CCN(C(=O)c2cccs2)CC1,n,n,n,n,n,x,x,
COCc1cc(=O)[nH]c(N=C(N)Nc2ccccc2C)n1,x,n,x,x,x,x,x,
O=c1[nH]c2cc3c(cc2cc1C(c1nnnn1CC1CCCO1)N1CCCCCC1)OCO3 (stereo not given),x,x,x,x,n,x,x,
COCCn1c(=O)[nH]c2cc(C(=O)OC)ccc2c1=O,n,n,n,n,n,x,x,
CN(C)c1cccc(C(=O)OCc2cc(=O)oc3cc(O)ccc23)c1,55,n,n,n,n,+,+,
O=C(O)c1ccccc1NCN1C(=O)C2CC=C(Cl)CC2C1=O (stereo not given),40,n,n,n,n,n,29,
